Compound activity as filed in PubChem.
RXFP1 ag – qHTS Assay for Agonists of the Relaxin Receptor RXFP1. HEK293T-RXFP1 cAMP TR-FRET, 30 min; response scale: percent of porcine relaxin response, buffer zero. Potency, µM (doses to about 57.5 µM), most hits filed as activators. 0.3% of 370,000 active. AID 2676, 2010; active = well fitted activation curve with a large enough effect; inconclusive = small, poorly fitted or top-dose-only effect; note: nearly all actives have a fitted effect of over 60% in size
Target sequence (Q9HBX9 whole entry, looked up): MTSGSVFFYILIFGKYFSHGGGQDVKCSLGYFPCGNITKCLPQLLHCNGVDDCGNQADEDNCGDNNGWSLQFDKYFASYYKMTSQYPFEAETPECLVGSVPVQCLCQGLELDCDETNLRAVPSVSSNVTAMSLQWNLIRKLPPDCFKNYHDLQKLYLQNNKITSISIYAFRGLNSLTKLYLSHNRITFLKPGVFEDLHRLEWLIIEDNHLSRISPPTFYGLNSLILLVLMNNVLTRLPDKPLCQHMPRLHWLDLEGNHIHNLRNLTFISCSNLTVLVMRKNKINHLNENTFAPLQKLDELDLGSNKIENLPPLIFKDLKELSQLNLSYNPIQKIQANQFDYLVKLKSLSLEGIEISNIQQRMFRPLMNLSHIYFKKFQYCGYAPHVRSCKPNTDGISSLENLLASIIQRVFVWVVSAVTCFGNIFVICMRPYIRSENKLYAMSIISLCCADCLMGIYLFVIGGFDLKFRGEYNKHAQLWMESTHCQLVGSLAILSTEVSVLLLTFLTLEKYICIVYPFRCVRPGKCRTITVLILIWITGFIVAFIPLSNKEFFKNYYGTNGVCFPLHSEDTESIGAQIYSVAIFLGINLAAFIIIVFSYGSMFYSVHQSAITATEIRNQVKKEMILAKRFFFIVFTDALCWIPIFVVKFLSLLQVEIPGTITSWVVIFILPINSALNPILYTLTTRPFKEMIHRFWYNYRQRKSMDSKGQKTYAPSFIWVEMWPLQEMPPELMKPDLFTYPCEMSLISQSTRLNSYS
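Agonist response is measured as cAMP accumulation in an RXFP1-transfected HEK293T line under PDE4 inhibition. Values are scaled between buffer-only and 29 nM porcine relaxin, and EC50s come from standard Hill equation fits.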
RXFP1 antagonist – qHTS Assay for Antagonists of the Relaxin Receptor RXFP1 | Relaxin receptor 1 (Homo sapiens), Q9HBX9 | activity change, negative = inhibition, % at 57.5 µM | 0.59% of 350,000 active | HEK293-RXFP1, relaxin-stimulated cAMP HTRF, 30 min; hits give low values;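 active = activity change of -60% or lower, but not beyond a set lower limit; inconclusive = change between -60% and -40%, or beyond the set limit; inactive = change above -40%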
gsp ag – qHTS for Agonist of gsp, the Etiologic Mutation Responsible for Fibrous Dysplasia/McCune-Albright Syndrome: qHTS. gsp mutant cells, cAMP HTRF, 30 min. Potency, µM (highest dose often 76.9 µM), most hits filed as activators. 0.13% of 340,000 active; active = well fitted activation curve with a large enough effect; inconclusive = small, poorly fitted or top-dose-only effect, or another doubt; inactive = no such curve, though single readings can be large or run the other way; cell line not stated here;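 note: phosphodiesterase inhibitor Ro 20-1724 added with compounds to block cAMP breakdown; nearly all actives have a fitted effect of over 60% in size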
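Cells stably selected in G418 were plated at 2000/well, grown 16-24 hr, then given compounds in DMSO with the PDE inhibitor […] (300 uM solution added) for 30 min at 37C; cAMP was read by HTRF.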
pAkt inh – HTS Assay for Inhibitors of Akt Phophorylation: Primary Screen; Neuro2A IGF-stimulated pAkt S473 HTRF, 20 min; hits give low values; activity change, % for hits at 50 µM; 0.32% of 360,000 active; AID 651550, 2012; in the data active = activity change below about -80%; inconclusive = mostly about -51% to -80%
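Neuro2A cells in DMEM with 0.5% FBS, overnight at 37 deg C, given compound at single 50 µM final, then IGF (6 nM final) for 20 min at 37 deg C. Lysed; phospho-Akt Ser473 by HTRF after 24 h, 665/615 ratio.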
gsp antag – qHTS for Antagonists of gsp, the Etiologic Mutation Responsible for Fibrous Dysplasia/McCune-Albright Syndrome: qHTS; gsp-mutant cells, cAMP HTRF, 30 min; Potency, µM (top dose mostly 76.9 µM), hits mostly inhibitors; 0.4% of 340,000 active; AID 624288, 2012; calls by dose curve; cell line not stated here;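 note: intracellular cAMP measured with PDE inhibitor Ro 20-1724 present during compound exposure; nearly all actives have a fitted effect of over 65% in size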
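HTRF cAMP read-out (cAMP-d2 plus anti-cAMP antibody-K in lysis buffer, 30 min RT). Before lysis, cells are exposed to compounds with […] for 30 min at 37C in DPBS containing Ca/Mg, BSA and Tween 20.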
Of the large screens only hits and unclear results are named; the others gave an inactive call. A selection: hits, their analogues and other compounds. The true share with any hit is near 1.2%.

Cc1cc(C)nc(SCc2nnc(SCc3ccc([N+](=O)[O-])cc3)n2Cc2ccco2)n1	gsp ag inconclusive
Cc1ccc(-c2nnc3ccc(SC(C)C(=O)O)nn23)cc1 (stereo unspecified)	RXFP1 ag inconclusive, gsp ag 10µM (no result: RXFP1 antagonist)
N#CCC(=O)NN	none (no result: RXFP1 ag, gsp ag, pAkt inh, gsp antag)
COc1ccc(CNC(=O)c2ccc(NC(=O)C3CCCO3)cc2)cc1 (stereo unspecified)	pAkt inh -105%
C[C@H]1C[C@H](O)c2ccsc2S1(=O)=O	none (no result: RXFP1 ag, gsp ag, pAkt inh, gsp antag)
CSc1ccc(CCNC(=O)c2csc3c2CCCCC3)cc1	none (no result: RXFP1 antagonist, gsp ag, pAkt inh, gsp antag)
COc1ccccc1CNC(=O)c1ccc2c(=O)n(CCCN3CCCC3=O)c(=S)[nH]c2c1	RXFP1 antagonist -65
Cc1ccnc(NC(=O)c2cccc(S(=O)(=O)Nc3ccc(C)cc3C)c2)c1	RXFP1 antagonist -77, gsp ag inconclusive (no result: RXFP1 ag)
Cc1ccc2c(Sc3ccccc3)c(C(=O)NCc3ccccc3F)[nH]c2c1	none (no result: gsp ag, pAkt inh, gsp antag)
O=C(Nc1ccccc1)c1ccc(NC(=O)C2CC2)cc1	none
O=C(NCc1ccccc1)c1ccc2c(=O)n(CCCN3CCCC3=O)c(=S)[nH]c2c1	RXFP1 antagonist -74, pAkt inh inconclusive
CCCCOc1cccc(C2/C(=C(/O)c3ccc4c(c3)CC(C)O4)C(=O)C(=O)N2CCN2CCOCC2)c1 (stereo unspecified)	RXFP1 ag 28µM, gsp ag inconclusive
Fc1ccc(CN2CCN(c3ncnc4scc(-c5ccc(F)cc5)c34)CC2)cc1	RXFP1 antagonist -68
Cc1ccc(Cl)cc1N1CCN(CCCNC(=O)C2COc3ccccc3C2)CC1 (stereo unspecified)	none (no result: gsp ag, pAkt inh, gsp antag)
Cc1ccc(NS(=O)(=O)c2cccc(C(=O)NNC(=O)c3cccn3C)c2)c(C)c1	none
COC(=O)c1cc(C(=O)OC)cc(N2C(=O)CN=C2Nc2nc(C)cc(C)n2)c1	gsp ag inconclusive, pAkt inh -80%
Fc1ccccc1N=C1NN=C(c2ccccc2)CS1	none
Cc1ccccc1C(=O)N1CCN(c2ccc(NC(=O)c3ccc4c(c3)OCCO4)cc2)CC1	RXFP1 antagonist inconclusive, gsp antag 35µM
O=C(NCc1ccc(F)cc1)c1ccc(NC(=O)C2CCCO2)cc1 (stereo unspecified)	gsp ag inconclusive
CCOC(=O)c1ccc(NC(=O)CC2OCCN(CC)C2=O)cc1 (stereo unspecified)	pAkt inh -118%
COc1ccccc1-c1nc(S(=O)(=O)c2ccccc2)c(N2CCC(C)CC2)o1	none (no result: gsp ag, pAkt inh, gsp antag)
CC(=O)Nc1ccc(N(C)C)cc1[N+](=O)[O-]	pAkt inh -109%
CCCCOc1ccccc1Cn1c(=O)sc2ccccc21	RXFP1 antagonist -68 (no result: gsp ag, pAkt inh, gsp antag)
CCOc1ccc(CCNC(=O)c2cccc(-n3c(C)nc4cccnc43)c2C)cc1	none (no result: gsp ag, pAkt inh, gsp antag)
COc1ccc2cc(C(=O)NCc3ccco3)c(=Nc3ccc(C(=O)O)cc3)oc2c1	pAkt inh -112%
Cc1ccc(Cn2nnc(C(=O)Nc3cccc(C)c3C)c2N)cc1	pAkt inh -109%
CC(C)NC(=O)/C(C#N)=C/c1ccc(N(C)C)o1	gsp antag 35µM
N#Cc1c(N)nc2c3c(sc(=N)c2c1N)NC(=O)CC3c1ccccc1 (stereo unspecified)	RXFP1 ag 28µM
O=C(/C=C/Nc1ccc(OC(F)(F)F)cc1)C(F)(F)F	pAkt inh -127%
COc1cc(CN(C(=O)c2ccc(OC(C)C)cc2)c2ccccn2)cc(OC)c1OC	none (no result: RXFP1 antagonist, gsp ag, pAkt inh, gsp antag)
COc1ccc(-c2noc(CCC(=O)N3CCN(c4cccc(C(F)(F)F)c4)CC3)n2)cc1	gsp antag inconclusive
CC(=O)Nc1ccc(O)cc1[N+](=O)[O-]	none
CCSc1nnc(NC(=O)c2nc(S(=O)(=O)Cc3ccc(F)cc3)ncc2Cl)s1	RXFP1 antagonist inconclusive, gsp antag 40µM
CCOC(=O)C(C)Sc1ccc2nnc(-c3ccc(F)cc3)n2n1 (stereo unspecified)	none
CC(=O)Nc1ccc(NC(=O)N2CCCCC2)cc1	gsp ag inconclusive
Cc1nc2c(c(=O)n1CCC1=CCCCC1)c1nc3ccccc3nc1n2/N=C/c1ccccc1	none
Cc1cc(C)c2c(CN3CCN(c4ccccc4)CC3)cc(=O)oc2c1	none (no result: RXFP1 ag, RXFP1 antagonist, gsp ag, gsp antag)
COC(=O)Cn1cnc2c(nnn2-c2ccc(OC)cc2)c1=O	none
COc1ccc(-c2csc(NC(=O)c3ccccc3NS(=O)(=O)c3ccc(F)c(F)c3)n2)cc1	gsp antag 32µM
CCC(=O)C(Cc1ccccc1)(Cc1ccccc1)CC(C)N(C)C (stereo unspecified)	none (no result: RXFP1 ag, gsp ag, pAkt inh, gsp antag)
Cc1cc(C(=O)CSc2nc3ccccc3[nH]2)c(C)n1CC1CCCO1 (stereo unspecified)	gsp antag 32µM
Cc1nc(-c2ccc(Cl)cc2)oc1COC(C)(C)C(=O)O	none (no result: RXFP1 ag, gsp ag, pAkt inh, gsp antag)
O=C(C1=C[C@@H](c2ccc(C(F)(F)F)cc2)C[C@@H](OCCCCO)O1)N1CCCCCCC1	gsp antag 11µM (no result: RXFP1 ag, RXFP1 antagonist, gsp ag)
COc1ccccc1CNC(=O)CSCc1cnn(-c2ccccc2)c1-n1cccc1	none
CN1C(=O)Cc2cc(S(=O)(=O)NCc3ccc(Cl)cc3)ccc21	none (no result: gsp ag, pAkt inh, gsp antag)
Cc1ccc(-n2cc3c(-c4cccc(Br)c4)nnc(C)c3n2)cc1	gsp ag inconclusive, pAkt inh -102%
O=C(c1ccc(CS(=O)Cc2ccc(Cl)cc2)o1)N1CCN(c2cccc(Cl)c2)CC1 (stereo unspecified)	gsp antag 32µM
CCN(CC)c1ccc(/C=N/n2c(-c3ccccc3Br)n[nH]c2=S)cc1	RXFP1 antagonist -84, gsp antag inconclusive
NC(=O)c1ccc(NC(=O)C2CCCO2)cc1 (stereo unspecified)	none
O=C(NCc1ccccc1)N1CCC(n2cnc3cc(F)ccc32)CC1	pAkt inh -112%
CCc1cccc2c(-c3ccccc3)nc(SCC(=O)Nc3ccccc3)nc12	none (no result: gsp ag, pAkt inh, gsp antag)
CCOC(=O)Cn1cnc2c(cnn2-c2ccc(C)c(C)c2)c1=O	none (no result: gsp ag, pAkt inh, gsp antag)
Oc1c(C(c2ccccc2)N2CCN(Cc3ccccc3)CC2)sc2nc(-c3ccco3)nn12 (stereo unspecified)	none (no result: gsp ag, pAkt inh, gsp antag)
COc1ccc(CC(=O)Nc2nc3c(s2)CCCC3)cc1	none (no result: gsp ag, pAkt inh, gsp antag)
COc1ccc(-c2noc(CCC(=O)N3CCN(c4cccc(OC)c4)CC3)n2)cc1	gsp antag 45µM (no result: RXFP1 ag, RXFP1 antagonist, gsp ag)
CCCN1C(=O)c2ccc(C(=O)Nc3nccs3)cc2C1=O	pAkt inh -111%
COC(=O)c1cccc(NC(=O)c2ccc3c(c2)C(=O)N(Cc2cccnc2)C3=O)c1	gsp antag inconclusive
CCOc1ncccc1C(=O)OCC(=O)N1CCN(S(=O)(=O)c2ccc(Cl)cc2)CC1	gsp ag 7.9µM
O=C(CCS(=O)(=O)c1ccccc1)Nc1nc2cc3c(cc2s1)OCCO3	none
Cc1cc(NC(=O)C2CCN(S(=O)(=O)c3ccc(Br)s3)CC2)ccc1Br	none (no result: gsp ag, pAkt inh, gsp antag)
